Values without a mark were called inactive. Where a call stands in place of a potency, no number is given. Activity calls are given as the source filed them. Calls follow the shape of the dose curve; as a rule, active = well fitted activation curve with a large enough effect in the repeat runs; inconclusive = weak or mixed curves; inactive = flat fitted curve, though single readings scatter.
assay: A CellTox Green Cytotoxicity Assay to monitor cytotoxicity in HEK293 cells - 0 hour (AID 1224869); settings: CellTox Green fluorescence; series mostly up to 76.8 µM; also: nearly all actives have a fitted effect of over 50% in size
Source text: National Center for Advancing Translational Sciences [NCATS]
NIH Chemical Genomics Center [NCGC]
U.S. Environmental Protection Agency [EPA]
National Institutes of Environmental Health Sciences [NIEHS]
National Toxicology Program [NTP]
Cell-based models are critical for drug discovery. Determining the natural cytotoxic effects resulting from test compounds is an essential research activity. A CellTox Green Cytotoxicity Assay to monitor cytotoxicity in real time of continues cell culture during 40 hours of the compound treatment was used to screen Tox21 10K library compounds in Hek293 cells. CellTox Green Cytotoxicity Assay is a nonlytic, homogeneous, biofluorescent method to measure cytotoxicity in cell culture after experimental manipulation. The assay system uses a proprietary asymmetric cyanine dye that is excluded from viable cells but preferentially stains the dead cell's DNA. […] Viable cells produce no appreciable increases in fluorescence. Therefore, the fluorescence signal produced by the binding interaction with dead cell DNA is proportional to cytotoxicity.
The mixture of Hek293 cell suspension and reagents were dispensed at 600cells/6 ul/well in 1536-well tissue culture treated black solid bottom plates using a Multidrop dispenser. After the assay plates were incubated at a 37 C/5% CO2 incubator for 5 hours, 23 nL of compounds dissolved in DMSO, positive and negative controls was transferred to the assay plate by a pintool work station. The plates were incubated at 37 C for 40 hours. The fluorescence intensity were measured at 0h, 8h, 16h, 24h, 32h and 40h time points using ViewLux plate reader during compound treatment.

SMILES | Potency | cytotoxicity
CC[N+](C)(C)c1cccc(O)c1 | inactive | 
CC(C)c1cc2c(cc1S(=O)(=O)O)[C@@]1(C)CCC[C@@](C)(C(=O)O)[C@@H]1CC2 | inactive | 
CCC=O | inactive | 
COC(=O)c1c(Cl)c(Cl)c(C(=O)OC)c(Cl)c1Cl | inactive | 
CCC(C)C1CCCCC1=O (stereo not given) | inactive | 
Cn1cc(S(C)=O)c(=O)c2ccc(F)cc21 (stereo not given) | inactive | 
CC(C)(CC(=O)O)C(=O)O | inactive | 
CCCCCOC(=O)CCCCC | inactive | 
CCC(C)S (stereo not given) |  | -0.294% [at 2.72 µM]
O=C(O)CCCl | inactive | 
CC(C)(O)C(=O)c1ccccc1 | inactive | 
COc1nc(N)nc2c1ncn2[C@@H]1O[C@H](CO)[C@@H](O)[C@@H]1O | inactive | 
CCOC(=O)CCC(C)=O | inactive | 
O=C1CCCN1C1CCCCC1 | inactive | 
Cc1sccc1Br | inactive | 
CC(=O)Nc1c(I)cc(I)c(C(=O)O)c1I | inactive | 
C=CCCCCCCCCC=O | inactive | 
OCCOc1ccc(OCCO)cc1 | inactive | 
CCc1nccnc1CC |  | -0.912% [at 15.8 µM]
COCCCOCCCOC | inactive | 

SMILES | Potency | cytotoxicity
CC(=O)OC/C=C(\C)CC/C=C(\C)CCC=C(C)C | inactive | 
O=S(O)CO | inactive | 
CC1=CC(C)C(C=O)CC1 (stereo not given) | inactive | 
O=C1CCCC(=O)C1 | inactive | 
COC(=O)CCSCCC(=O)OC | inactive | 
CCOC(=O)Nc1ccc(NCc2ccc(F)cc2)nc1N | inactive | 
CCCCC(CC)COC(=O)c1ccccc1O (stereo not given) | inactive | 
CC(=O)CC(C)C | inactive | 
CCS(=O)(=O)c1ccc(OC)c(C(=O)OC)c1 | inactive | 
CCSC(=O)N(CC(C)C)CC(C)C | inactive | 
CC(=O)c1ccccc1O | inactive | 
NC(=O)c1ccc(N)cc1 | inactive | 
Oc1ccc(C2CNCCc3c2cc(O)c(O)c3Cl)cc1 (stereo not given) | inactive | 
CN(C)CCCNCCCN(C)C | inactive | 
CC/C=C\CC/C=C/C(OCC)OCC | inactive | 
CN1CCC(=C2c3ccccc3CC(=O)c3sccc32)CC1 | inactive | 
CCCCCCOC(=O)CCCCC(=O)OCCCCCC | inactive | 
COc1c(N2C[C@@H]3CCCN[C@@H]3C2)c(F)cc2c(=O)c(C(=O)O)cn(C3CC3)c12 | inactive | 
CCn1nc(C(=O)O)c(=O)c2cc3c(cc21)OCO3 | inactive | 
CC(C)(c1ccc(O)cc1)c1ccc(O)cc1 | inactive | 
